According to PubChem BioAssay AID1578 (Sanford-Burnham Center for Chemical Genomics, 2009):
Among all 290,000 compounds or so, about 3,000 (1%) were called active. Only a selection was taken, and actives are over-represented in it overall. A number with no mark means an inactive call. Rule as the data show it: active = inhibition mostly above about 36% (no sharp cut-off); inactive = mostly below about 34%.

Experiment: NOD1 signaling inhibitors, primary screen, cell-based, luminescence, uHTS (AID 1578);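 also: HEK-293T reporter cells stimulated with the NOD1 agonist gamma-tri-DAP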
Conditions: NOD1-driven NF-kB luciferase reporter cells, at 4 µM, hits give high values

Structure (SMILES) | inhibition
Oc1ccc(Nc2ncnc3scc(-c4ccccc4)c23)cc1 | 83.6% (active)
O=C(O)/C(=C\c1ccccc1OC(F)F)Sc1nnc(-c2ccc(F)cc2)o1 | 32.5% (active)
CC(=O)O/N=C(/c1nonc1N)N(C)C | -21.6%
Cc1cccc(-n2c(SCc3cc(=O)n4c(C)cccc4n3)nc3[nH]ncc3c2=O)c1 | -6.2%
O=C(Cn1nnc(-c2cc(C(F)(F)F)cc(C(F)(F)F)c2)n1)NNC(=S)Nc1ccc(Cl)cc1 | 10.2%
Cc1oc(-c2ccccc2)cc1C(=O)NC(Cc1c[nH]c2ccccc12)C(=O)O (stereo not drawn) | -35.2%
CCCCCCN(C(=O)CCl)c1ccccc1 | -4.8%
O=C(NCc1ccccc1)C1CCN(c2nc(-c3ccccc3)nc3c2CCC3)CC1 | 15.8%
COc1cc(C(=O)NC(=S)N(C)Cc2ccccc2)cc(OC)c1OC | -14.8%
CCN=c1scc(-c2ccc3c(c2)NC(=O)CO3)n1N=C1CCCC1 | 51.7%
O=C(CSc1nc2scc(-c3ccccc3)c2c(=O)[nH]1)NC1CCCCC1 | 67.6% (active)
CCCCn1c(-c2csc3ccccc23)n[nH]c1=S | 5.2%
Cc1cc(-c2nc3cccnc3s2)ccc1NS(=O)(=O)c1ccc2c(c1)OCCO2 | -4%
O=Cc1ccc(OC(=O)CCCCC(=O)Oc2ccc(C=O)cc2)cc1 | 4.4%
CC(C)N(c1ccccc1)c1ccc(NC(=S)NCCN(C)C)cc1 | -23.3%
NC(N)=NC(=S)Nc1ccc(Cl)cc1 | -15.3%
CCN(CC)CCOC(=O)c1ccc(NC(=O)c2ccc(Cl)c(S(=O)(=O)N3CCCCCC3)c2)cc1 | 13.1%
c1ccc(-c2nc3ccccc3[nH]2)cc1 | -1.5%
O=C(Nc1nc2c(F)cc(F)cc2s1)c1ccccn1 | 70.9% (active)
O=C1N(c2ccccc2)C[C@@H]2C[C@@H](c3cccc4c3OCO4)N3CCC[C@@]123 | -27.6%
COc1cc(-c2cc(-c3ccccc3)nc(SCC(=O)O)c2C#N)cc(OC)c1OC | -3.4%

Structure (SMILES) | inhibition
O=[N+]([O-])c1ccc(Sc2n[nH]c(-c3ccncc3)n2)nc1 | -10.2%
CCOc1ccc(OCC)c(NC(=O)CN2CCN(c3cccc(C)c3)C(C)C2)c1 (stereo not drawn) | 29.9%
O=C(Cc1ccccc1)N/N=C/c1cc(Br)cs1 | 1.2%
O=C(Nc1ccc(Oc2cccnc2)cc1)C1CCN(Cc2ccc(F)cc2)CC1 | -7.5%
Cc1cc(C(=O)COC(=O)CN(C)S(=O)(=O)c2ccc(Cl)cc2)c(C)n1CC1CCCO1 (stereo not drawn) | -12.3%
CCN(CC)CCn1c(NC(=O)c2ccccc2O)nc2ccccc21 | 19%
COc1ccc2[nH]c(C)cc(=O)c2c1 | -7.4%
COc1cc(N/C(=N/S(=O)(=O)c2ccccc2)c2ccccc2)ncn1 | 48.5% (active)
COc1ccc(S(=O)(=O)N(C)C)cc1NC(=O)COC(=O)CC1CCCC1 | 41.4% (active)
CCN(CC)c1ccc(/C=N/NC(=O)Nc2nonc2N)cc1 | 58.7% (active)
Cc1[nH][nH]c(=O)c1/C=N/N1CCOCC1 | -39.8%
CC(C)(Cc1ccc(O)cc1)NC(=O)SCc1ccccc1 | 72.6% (active)
Cc1ccc2[nH]c3c(N4CCN(Cc5ccc6c(c5)OCO6)CC4)ncnc3c2c1 | 73.7%
O=C(CN1CCCCCC1)NCc1ccccc1 | -25.9%
CC(C)C[C@H](NC(=O)N1CCn2c1nc1ccccc12)C(=O)N[C@@H](C(=O)O)c1ccccc1 | -6%
COc1ccccc1/C=N/N(C(C)=O)c1nc(-c2ccc(F)cc2)cs1 | 9.4%
CCOC(=O)C1=C(c2ccccc2)N=C2SCC(=O)N2C1c1ccc(OCC)c(OCC)c1 (stereo not drawn) | -4%
Cc1c(C(=O)O)[nH]c2c1C(=O)CC(c1ccccc1)C2 (stereo not drawn) | -0.4%
Nc1[nH]nc2nc3ccccc3cc12 | -21.2%
CCOC(=O)N1CCN(C/C(C)=C/c2ccccc2)CC1 | -12%
COc1ccc(CCNC(=O)CSc2ccc(-c3ccco3)nn2)cc1OC | -15.4%

Structure (SMILES) | inhibition
Cc1[nH]n(-c2ccccc2)c(=O)c1C=NCCc1ccccc1 | -43.1%
COC(=O)Cc1ccc(NC(=O)c2ccc(C(C)(C)C)cc2)cc1 | 88.2% (active)
Cc1ccc(-c2nc(N)sc2-c2ccccc2)cc1C | -14%
CN(c1ncnc(N)c1[N+](=O)[O-])C1CCCCC1 | 80.2% (active)
Cc1ccc(N2CCC(N3CCN(C4CCCCC4)C(CCO)C3)CC2)cc1 (stereo not drawn) | -17.5%
COc1cc(NC(=O)CN2CCN(c3ccccc3F)CC2)cc(OC)c1 | -13.5%
CCc1nccn1S(=O)(=O)c1cc(OC)c(Cl)cc1OC | -4.5%
CCNc1nc(NCC)n2c(SCC(=O)Nc3ccccc3[N+](=O)[O-])nnc2n1 | -16.6%
CCOc1ccc(-c2[nH]ncc2Oc2cccc(OC)c2)c(O)c1 | 10.8%
O=C(NNC(=S)Nc1ccc(Cl)cc1)c1ccccc1OC(F)F | -11.7%
O=C(N/N=C/c1ccoc1)c1ccccc1 | 20.3%
CCCCCC1=NN2C(=O)CC(=O)N=C2S1 | 11.6%
CN1CCN(c2ncnc3c2cnn3-c2ccc(Cl)cc2)CC1 | -13.8%
CCOC(=O)c1ccc(N=c2ssnc2Cl)cc1 | -21.1%
O=C(N/N=C/c1ccc(N2CCOCC2)cc1)c1ccccc1OCCOc1ccccc1 | 58.8% (active)
CCc1ccc(OCC(=O)NNC(=O)c2nn(CC)c(=O)c3ccccc23)cc1 | -23.6%
CCCCCCn1ccc(=N)cc1 | 41.6%
COc1ccc2[nH]c(=O)c(CN(CC3CCCO3)C(=S)Nc3cccc(C)c3)cc2c1 (stereo not drawn) | 46.6% (active)
Nc1nc(-c2ccccc2)cc(N2CCCCC2)n1 | 6.2%
CCCN1C(=O)/C(=C/c2c(N3CCNC(=O)C3CC(=O)OCC)nc3c(C)cccn3c2=O)SC1=S (stereo not drawn) | -1%
Cc1csc2ncnc(NCCc3ccccn3)c12 | 37%
